Results: PubChem BioAssay (Tox21)
Results filed as inconclusive are left out. A call without a number means that no potency is given here. Active and inactive are the calls of the source. Calls follow the shape of the dose curve; as a rule, active = well fitted activation curve with a large enough effect in the signal ratio in the repeat runs (not every such curve was filed as active); inconclusive = weak or mixed curves, or effect the other way; inactive = no such curve, though single readings can be large or run the other way; the % refers to the signal ratio.

biological target: Peroxisome proliferator-activated receptor gamma (Homo sapiens) (UniProt P37231); assay: qHTS assay to identify small molecule agonists of the peroxisome proliferator-activated receptor gamma (PPARg) signaling pathway (AID 743094); conditions: HEK293H PPARg-UAS-bla, beta-lactamase FRET ratio, 17 h; series mostly up to 57 µM
Sequence (P37231 whole entry, looked up): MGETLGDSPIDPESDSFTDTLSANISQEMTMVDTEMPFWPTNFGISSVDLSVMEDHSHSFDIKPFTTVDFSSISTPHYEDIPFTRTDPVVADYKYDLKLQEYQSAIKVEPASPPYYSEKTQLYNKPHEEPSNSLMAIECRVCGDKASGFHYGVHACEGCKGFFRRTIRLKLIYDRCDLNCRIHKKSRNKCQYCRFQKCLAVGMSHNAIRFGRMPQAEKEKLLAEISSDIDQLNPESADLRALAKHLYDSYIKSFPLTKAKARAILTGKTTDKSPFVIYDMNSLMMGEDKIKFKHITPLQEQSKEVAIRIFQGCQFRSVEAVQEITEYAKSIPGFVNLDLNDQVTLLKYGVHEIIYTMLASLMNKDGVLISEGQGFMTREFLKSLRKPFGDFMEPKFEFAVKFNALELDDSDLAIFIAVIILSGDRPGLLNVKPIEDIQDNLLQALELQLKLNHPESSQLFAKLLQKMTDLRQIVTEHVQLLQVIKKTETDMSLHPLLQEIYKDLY
Text: U.S. Tox21 Program National Center for Advancing Translational Sciences [NCATS] NIH Chemical Genomics Center [NCGC] U.S. Environmental Protection Agency [EPA] National Institutes of Environmental Health Sciences [NIEHS] National Toxicology Program [NTP] U.S. Food and Drug Administration [FDA] Tox21 Assay Overview: The peroxisome proliferator-activated receptors (PPARs) are lipid-activated transcription factors of the nuclear receptor superfamily with three distinct subtypes namely PPAR alpha, PPAR delta (also called PPAR beta) and PPAR gamma (PPARg). All these subtypes heterodimerize with Retinoid X receptor (RXR) and these heterodimers regulate transcription of various genes. PPAR-gamma receptor (glitazone receptor) is involved in the regulation of glucose and lipid metabolism. To identify the compounds that activate PPAR-gamma signaling, GeneBLAzer PPAR gamma UAS-bla HEK293H cell line (Invitrogen, Carlsbad, CA, USA) containing a beta-lactamase reporter gene under control of the control of an upstream activator sequence (UAS) stably integrated into HEK293H cells was used to screen Tox21 compound library.
Tox21 Assay Protocol Summary: PPARg-bla cells were dispensed at 3000 cells/6uL/well in 1536-well black wall/clear bottom plates using a Multidrop Combi (Thermo Fisher Scientific, Waltham, MA) dispenser. After the assay plates were incubated at 37C and 5% CO2 for 5 h, 23 nL of compounds dissolved in DMSO, positive controls or DMSO only was transferred to the assay plate by a Pintool station (Kalypsys, San Diego, CA). The assay plates were incubated at 37C for 17 h. After 1 uL of LiveBLAzerTM B/G FRET substrate was added using a Bioraptr Flying Reagent Dispenser (FRD) workstation (Beckman Coulter, Indianapolis, IN, USA), the plates were incubated at room temperature for 1 h, and fluorescence intensity was measured by an Envision plate reader (PerkinElmer, Shelton, CT).

| SMILES | Potency | activation |
| --- | --- | --- |
| CCCCCCCCCCOc1cc2c(=O)c(C(=O)OCC)c[nH]c2cc1OCC | inactive | – |
| COCCOC[C@H](CC1(C(=O)NC2CCC(C(=O)O)CC2)CCCC1)C(=O)Oc1ccc2c(c1)CCC2 (stereo not given in full) | inactive | – |
| CN1[C@@H]2CC[C@H]1CC(OC(=O)C(O)c1ccccc1)C2 (stereo not given in full) | inactive | – |
| Cc1cc(C)c(N=Nc2c(O)c(S(=O)(=O)O)cc3cc(S(=O)(=O)O)ccc23)cc1C | – | -9.42% [at 7.08 µM] (inactive) |
| CCN[C@@H]1C[C@H](N)[C@@H](OC2OC(CN)=CCC2N)[C@H](O)[C@H]1O[C@H]1OC[C@](C)(O)[C@H](NC)[C@H]1O (stereo not given in full) | inactive | – |
| C=CC(C)(CCC=C(C)C)OC(=O)CC (stereo not given) | inactive | – |
| CC1(C)OC[C@@H](COC(=O)CCc2ccc(OC[C@@H](O)CNCCNC(=O)N3CCOCC3)cc2)O1 | inactive | – |
| CC1=C(C/C=C(\C)CCC[C@H](C)CCC[C@H](C)CCCC(C)C)C(=O)c2ccccc2C1=O | inactive | – |
| CCNS(=O)(=O)c1ccc(C)cc1 | inactive | – |
| O=C(c1ccccc1)C1(O)CCCCC1 | inactive | – |
| C=CCOCC(O)CO (stereo not given) | inactive | – |
| Cc1ccc(C(=O)Nc2ccc(S(=O)(=O)O)c3cc(S(=O)(=O)O)cc(S(=O)(=O)O)c23)cc1NC(=O)c1cccc(NC(=O)Nc2cccc(C(=O)Nc3cc(C(=O)Nc4ccc(S(=O)(=O)O)c5cc(S(=O)(=O)O)cc(S(=O)(=O)O)c45)ccc3C)c2)c1 | inactive | – |
| C[N+]12CCC(CC1)C(OC(=O)C(O)(c1ccccc1)c1ccccc1)C2 (stereo not given) | inactive | – |
| CC(C)(C)C(=O)Oc1ccc(S(=O)(=O)Nc2ccccc2C(=O)NCC(=O)O)cc1 | inactive | – |
| O=C1c2ccccc2C(=O)c2cc(O)ccc21 | inactive | – |
| CC1=CCC(O)(C(C)C)CC1 (stereo not given) | inactive | – |
| c1ccc(Cc2ccccc2)cc1 | inactive | – |
| OCCc1ccccn1 | inactive | – |
| CCCO[Si](OCCC)(OCCC)OCCC | inactive | – |
| COc1cc2c(cc1OC)-c1cc3ccc(OC)c(OC)c3c[n+]1CC2 | inactive | – |

| SMILES | Potency | activation |
| --- | --- | --- |
| CCOC(=O)c1ccccc1 | inactive | – |
| C=CCCCCCCCCC(=O)OCC | inactive | – |
| O=C(O)CCSCCC(=O)O | inactive | – |
| Cc1ccnc(NS(=O)(=O)c2ccc(N)cc2)n1 | inactive | – |
| CC(C)C1CCC(O)CC1 (stereo not given) | inactive | – |
| CCCOC(=O)CC | inactive | – |
| FB(F)F | inactive | – |
| COC(=O)C1=C(C)NC(C)=C(C(=O)OC(C)C)C1c1cccc2nonc12 (stereo not given) | inactive | – |
| CC1=NS(=O)(=O)c2cc(Cl)ccc2N1 | inactive | – |
| c1ccc(CCc2ccccc2)cc1 | inactive | – |
| CCCCCCCCCCCCCCC(=O)O | inactive | – |
| O=S(=O)(O)c1cccc2c(S(=O)(=O)O)cccc12 | inactive | – |
| Nc1ccncc1N | inactive | – |
| CCCCCCC#CC(=O)OC | inactive | – |
| NS(=O)(=O)Cc1noc2ccccc12 | inactive | – |
| O=Cc1cccc(Br)c1 | inactive | – |
| CC(CO)(CO)[N+](=O)[O-] | inactive | – |
| [Ca+2] | inactive | – |
| C=C[Si](OC(C)=O)(OC(C)=O)OC(C)=O | inactive | – |
| C=COC(=O)C(C)(CC)CCC(C)C (stereo not given) | inactive | – |
